Measured values: PubChem BioAssay (NCATS)
Results filed as inconclusive are left out. Active and inactive are the calls of the source. Calls follow the shape of the dose curve; as a rule, active = well fitted inhibition curve with a large enough effect; inconclusive = small, poorly fitted or top-dose-only effect; inactive = flat fitted curve, though single readings scatter.

How the values were obtained:
TAB109 = assay: qHTS profiling for inhibitors of Plasmodium falciparum proliferation (AID 504749);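 also: 0% = DMSO vehicle and full inhibition = artemisinin control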; conditions: P. falciparum in erythrocytes, SYBR Green DNA, 72 h; series mostly up to 28.7 µM
Procedure, shortened: (§1)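 P. falciparum-infected erythrocytes (0.3% parasitemia, 2.5% hematocrit) incubated with compound 72 h at 37 C, 5% CO2. Parasite DNA detected by SYBR Green after lysis, overnight at room temperature; normalised to 0.29 uM artemisinin and DMSO.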

TAB113 = assay: as above; conditions: P. falciparum in erythrocytes, SYBR Green DNA, 72 h; series mostly up to 28.7 µM
Procedure, shortened: as §1

TAB165 = assay: as above; conditions: P. falciparum in erythrocytes, SYBR Green DNA, 72 h; series mostly up to 28.7 µM
Procedure, shortened: as §1

W2 = assay: as above; conditions: P. falciparum in erythrocytes, SYBR Green DNA, 72 h; series mostly up to 28.7 µM
Procedure, shortened: as §1

CRL-7250 = normal cell line; assay: Cytotoxic Profiling of Annotated Libraries Using Quantitative High-Throughput Screening (AID 1296008); conditions: Five cell lines viability, CellTiter-Glo ATP luminescence, 48-72 h; active compounds read low; as to max response: % is scaled to controls: 0 for no effect and ±100 for the full control effect
Procedure, shortened: (§2)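 Cells exposed to compounds for 48 or 72 hr at 37 degrees Celsius. Viability read as ATP-coupled luminescence with CellTiter-Glo after 10 min at room temperature.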

HEK293 = assay: as above; conditions: Five cell lines viability, CellTiter-Glo ATP luminescence, 48-72 h; active compounds read low
Procedure, shortened: as §2

HaCat [1] = assay: as above; conditions: Five cell lines viability, CellTiter-Glo ATP luminescence, 48-72 h; active compounds read low
Procedure, shortened: as §2

KB-3-1 = assay: as above; conditions: Five cell lines viability, CellTiter-Glo ATP luminescence, 48-72 h, active compounds read low
Procedure, shortened: as §2

NIH3T3 = assay: as above; conditions: Five cell lines viability, CellTiter-Glo ATP luminescence, 48-72 h; active compounds read low
Procedure, shortened: as §2

HACAT [2] = assay: qHTS assay to identify novel small-molecules to repurpose for Merkel cell carcinoma treatment (AID 1296009); conditions: MCC and control cell lines, CellTiter-Glo viability, 72 h; at 44.8 µM (top of the series) unless noted
Procedure, shortened: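 Cells were treated for 72 hr at 37 degree celsius with compounds in 8- or 11-point dose response. Viability was read by CellTiter-Glo luminescence, normalized to no-cell (cytotoxicity) and DMSO controls.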
Also: nearly all actives have a fitted effect of over 60% in size.

NC(N)=NS(=O)(=O)c1ccc(N)cc1
inactive: Potency (TAB109) | Potency (TAB113) | Potency (TAB165) | Potency (W2) | outcome (CRL-7250) | max response (HEK293) -6.28% | outcome (HaCat [1]) | max response (KB-3-1) 15.5% | outcome (NIH3T3) | outcome (HACAT [2])

CCCCCC(N)=O
inactive: Potency (TAB109) | Potency (TAB113) | Potency (TAB165) | Potency (W2) | outcome (CRL-7250) | max response (HEK293) -2.09% | outcome (HaCat [1]) | max response (KB-3-1) -2.56% | outcome (NIH3T3) | outcome (HACAT [2])

Cc1cccc(Nc2ccccc2C(=O)O)c1C
inactive: Potency (TAB109) | Potency (TAB113) | Potency (TAB165) | Potency (W2) | max response (CRL-7250) 0.921% | max response (HEK293) -1.57% | outcome (HaCat [1]) | max response (KB-3-1) 3.77% | max response (NIH3T3) 1.27% | outcome (HACAT [2])

NCC1CCC(C(=O)Oc2ccc(CCC(=O)O)cc2)CC1 (stereo not given)
inactive: Potency (TAB109) | Potency (TAB113) | Potency (TAB165) | Potency (W2) | max response (CRL-7250) -11.6% | max response (HEK293) -1.47% | outcome (HaCat [1]) | max response (KB-3-1) -7.85% | max response (NIH3T3) -0.473% | outcome (HACAT [2])

CC(=O)OCC(COC(C)=O)OC(C)=O
inactive: Potency (TAB109) | Potency (TAB113) | Potency (TAB165) | Potency (W2) | max response (CRL-7250) -1.86% | max response (HEK293) -3.97% | outcome (HaCat [1]) | max response (KB-3-1) 8.48% | outcome (NIH3T3) | outcome (HACAT [2])

COc1ccc(Cc2cnc(N)nc2N)cc1OC
inactive: Potency (TAB109) | Potency (TAB113) | Potency (TAB165) | Potency (W2) | max response (CRL-7250) -8.49% | max response (HEK293) 2.64% | outcome (HaCat [1]) | max response (KB-3-1) -1.92% | max response (NIH3T3) -0.487% | outcome (HACAT [2])

O[C@@H]1CO[C@H]2[C@@H]1OC[C@@H]2O
inactive: Potency (TAB109) | Potency (TAB113) | Potency (TAB165) | Potency (W2) | outcome (CRL-7250) | max response (HEK293) -0.534% | outcome (HaCat [1]) | max response (KB-3-1) 6.79% | max response (NIH3T3) 4.37% | outcome (HACAT [2])

Cc1onc(-c2ccccc2)c1-c1ccc(S(N)(=O)=O)cc1
inactive: Potency (TAB109) | Potency (TAB113) | Potency (TAB165) | Potency (W2) | outcome (CRL-7250) | max response (HEK293) -13.2% | outcome (HaCat [1]) | max response (KB-3-1) 6.03% | outcome (NIH3T3) | outcome (HACAT [2])

O=C(O)CCC(=O)O
inactive: Potency (TAB109) | Potency (TAB113) | Potency (TAB165) | Potency (W2) | max response (CRL-7250) 3.26% | max response (HEK293) 3.09% | outcome (HaCat [1]) | max response (KB-3-1) 7.68% | max response (NIH3T3) -0.925% | outcome (HACAT [2])

O=C(NCCCN1CCOCC1)c1ccc(Cl)cc1
inactive: Potency (TAB109) | Potency (TAB113) | Potency (TAB165) | Potency (W2) | max response (CRL-7250) -10.4% | max response (HEK293) 1.26% | outcome (HaCat [1]) | max response (KB-3-1) 1.85% | outcome (NIH3T3) | outcome (HACAT [2])

CC(=O)Oc1cccc(O)c1
inactive: Potency (TAB109) | Potency (TAB113) | Potency (TAB165) | Potency (W2) | max response (CRL-7250) 2.6% | max response (HEK293) 2.67% | outcome (HaCat [1]) | max response (KB-3-1) -9.73% | outcome (NIH3T3) | outcome (HACAT [2])

O=C(O)CCCCC1CCSS1 (stereo not given)
inactive: Potency (TAB109) | Potency (TAB113) | Potency (TAB165) | Potency (W2) | max response (CRL-7250) -4.66% | max response (HEK293) 0.811% | outcome (HaCat [1]) | max response (KB-3-1) 3.98% | max response (NIH3T3) 1.45% | outcome (HACAT [2])

Cc1c(NC(=O)c2cccnc2)c(=O)n(-c2ccccc2)n1C
inactive: Potency (TAB109) | Potency (TAB113) | Potency (TAB165) | Potency (W2) | max response (CRL-7250) -9.05% | max response (HEK293) 0.504% | outcome (HaCat [1]) | max response (KB-3-1) -0.639% | outcome (NIH3T3) | outcome (HACAT [2])

CC(=O)SC[C@@H](Cc1ccccc1)C(=O)NCC(=O)OCc1ccccc1
inactive: Potency (TAB109) | Potency (TAB113) | Potency (TAB165) | Potency (W2) | outcome (CRL-7250) | max response (HEK293) -5.72% | outcome (HaCat [1]) | max response (KB-3-1) 6.03% | max response (NIH3T3) -11.9% | outcome (HACAT [2])

C=CCNC(N)=S
inactive: Potency (TAB109) | Potency (TAB113) | Potency (TAB165) | Potency (W2) | max response (CRL-7250) -5.07% | max response (HEK293) -1.79% | outcome (HaCat [1]) | max response (KB-3-1) -9.92% | max response (NIH3T3) 4.81% | outcome (HACAT [2])

COC(=O)c1cccnc1
inactive: Potency (TAB109) | Potency (TAB113) | Potency (TAB165) | Potency (W2) | max response (CRL-7250) -1.99% | outcome (HEK293) | outcome (HaCat [1]) | max response (KB-3-1) 10% | max response (NIH3T3) 0.586% | outcome (HACAT [2])

Cn1c(=O)c2c(ncn2CCO)n(C)c1=O
inactive: Potency (TAB109) | Potency (TAB113) | Potency (TAB165) | Potency (W2) | max response (CRL-7250) -4.29% | max response (HEK293) -4.8% | outcome (HaCat [1]) | max response (KB-3-1) -5.28% | max response (NIH3T3) -3.21% | outcome (HACAT [2])
